# According to PubChem BioAssay:
# Active and inactive are the calls of the source. Unless noted, how the calls were made is not given here.
# Columns and labels:
# [1] = compounds binding Alexa647 anti-His antibody – biochemical, small-molecule microarray, 635 nm fluorescence, artefact control for SMM control protein annotation, primary screen (AID 1128); details: higher = more signal;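 further: score merges feature fluorescence with signal-to-noise for each printed compound spot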
# [2] = tested on: Human papillomavirus type 1a E7 protein (residues 1-88); test: HPV1a E7 small-molecule binders, primary screen, biochemical, small-molecule microarray, residues 1-88, 635 nm (AID 1129); details: small-molecule microarray binding, fluorescence 635 nm; higher = more signal
# [3] = target: Focal adhesion kinase 1 (Homo sapiens) (UniProt Q05397); test: PTK2 protein binding on printed compound slides – biochemical, small-molecule microarray, 635/667 nm fluorescence, BSA, DTT, primary screen (AID 1130); details: 635 nm fluorescence, higher = more signal;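 further: composite of spot emission at 667 nm and signal to noise over triplicate slides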
# Focal adhesion kinase 1 (Homo sapiens), sequence (Q05397 whole entry, looked up): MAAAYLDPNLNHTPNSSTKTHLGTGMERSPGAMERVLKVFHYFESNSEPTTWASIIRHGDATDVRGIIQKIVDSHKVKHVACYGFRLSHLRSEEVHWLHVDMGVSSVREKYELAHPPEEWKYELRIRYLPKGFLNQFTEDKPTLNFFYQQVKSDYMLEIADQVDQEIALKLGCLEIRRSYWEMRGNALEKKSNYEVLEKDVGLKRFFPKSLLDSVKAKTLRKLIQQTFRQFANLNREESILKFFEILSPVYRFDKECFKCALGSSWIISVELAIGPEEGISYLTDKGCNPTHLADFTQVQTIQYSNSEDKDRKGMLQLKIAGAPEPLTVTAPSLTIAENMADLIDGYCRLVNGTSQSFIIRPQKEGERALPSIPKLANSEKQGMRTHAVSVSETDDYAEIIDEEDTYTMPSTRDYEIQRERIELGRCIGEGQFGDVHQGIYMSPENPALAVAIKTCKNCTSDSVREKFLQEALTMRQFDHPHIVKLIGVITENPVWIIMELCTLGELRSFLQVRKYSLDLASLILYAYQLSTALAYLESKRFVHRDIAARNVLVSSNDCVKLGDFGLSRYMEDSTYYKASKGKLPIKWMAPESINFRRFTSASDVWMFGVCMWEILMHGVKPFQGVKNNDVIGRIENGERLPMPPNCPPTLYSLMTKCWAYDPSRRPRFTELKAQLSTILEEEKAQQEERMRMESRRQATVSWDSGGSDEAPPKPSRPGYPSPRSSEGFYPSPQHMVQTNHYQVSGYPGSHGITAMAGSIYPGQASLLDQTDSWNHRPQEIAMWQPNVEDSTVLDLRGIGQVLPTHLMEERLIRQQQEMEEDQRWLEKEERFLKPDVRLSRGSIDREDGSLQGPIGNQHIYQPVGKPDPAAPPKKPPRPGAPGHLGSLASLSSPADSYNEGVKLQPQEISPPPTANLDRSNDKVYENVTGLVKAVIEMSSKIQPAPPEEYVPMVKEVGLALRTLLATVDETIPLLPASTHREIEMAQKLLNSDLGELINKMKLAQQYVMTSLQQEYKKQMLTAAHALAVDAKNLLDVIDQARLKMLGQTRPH
# [4] = tested on: Fibrinogen (Alexa647-labelled); test: Alexa647-fibrinogen binding to printed small molecules – biochemical, small-molecule microarray, 635/667 nm fluorescence, artefact control for SMM control-protein annotation, profiling panel (AID 1131); details: fibrinogen-A647 binding fluorescence, higher = more signal;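 further: z-score merges 667 nm fluorescence with per-spot signal-to-noise over triplicate slides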
# [5] = target: Follistatin (Homo sapiens) (UniProt P19883); test: FST protein binding to printed compounds – biochemical, small-molecule microarray, 635/667 nm fluorescence, primary screen (AID 1132); details: 635 nm fluorescence, higher = more signal
# Follistatin (Homo sapiens), sequence (P19883 whole entry, looked up): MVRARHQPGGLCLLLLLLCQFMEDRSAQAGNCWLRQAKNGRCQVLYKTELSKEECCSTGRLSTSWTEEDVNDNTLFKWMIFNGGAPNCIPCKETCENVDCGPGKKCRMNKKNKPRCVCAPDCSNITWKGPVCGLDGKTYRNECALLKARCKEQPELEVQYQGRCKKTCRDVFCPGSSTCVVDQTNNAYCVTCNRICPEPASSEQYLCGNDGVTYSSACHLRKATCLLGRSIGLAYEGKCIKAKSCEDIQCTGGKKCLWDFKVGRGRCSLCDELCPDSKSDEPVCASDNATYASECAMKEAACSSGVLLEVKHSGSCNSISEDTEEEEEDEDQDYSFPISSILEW
# [6] = target: Fibroblast growth factor 2 (Homo sapiens) (UniProt P09038); test: basic fibroblast growth factor binding to printed compounds – biochemical, small-molecule microarray, 635/667 nm fluorescence, primary screen (AID 1133); details: FGF2, fluorescence 635/667, higher = more signal
# Fibroblast growth factor 2 (Homo sapiens), sequence (P09038 whole entry, looked up): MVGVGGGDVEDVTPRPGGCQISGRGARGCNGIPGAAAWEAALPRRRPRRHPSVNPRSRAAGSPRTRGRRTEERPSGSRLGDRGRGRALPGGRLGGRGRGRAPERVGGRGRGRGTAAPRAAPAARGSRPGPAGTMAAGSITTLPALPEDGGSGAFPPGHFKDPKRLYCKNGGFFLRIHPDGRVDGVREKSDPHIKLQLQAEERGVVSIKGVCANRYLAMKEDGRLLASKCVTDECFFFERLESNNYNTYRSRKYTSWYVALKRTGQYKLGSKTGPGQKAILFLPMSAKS
# [7] = JC-1 mitochondrial potential readout, lung cancer cells – cell-based, A549, JC-1 fluorescence, basal, 24 h, 100 nL, profiling panel (AID 1138); details: higher = more signal;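 further: A549 lung adenocarcinoma cells under basal conditions with no added stimulus; test concentration not given here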
# Lefty1 = Lefty1 protein binding to printed compounds – biochemical, small-molecule microarray, 635/667 nm fluorescence, primary screen (AID 1139); details: fluorescence 635/667, higher = more signal
# [8] = tested on: wheat germ agglutinin (Triticum aestivum), Alexa647-labelled; test: Alexa647-WGA lectin binding to printed small molecules – biochemical, small-molecule microarray, 635/667 nm fluorescence, artefact control for SMM control-protein annotation, profiling panel (AID 1140); details: WGA-A647 binding, 635 nm fluorescence, higher = more signal;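 further: score merges 667 nm feature emission with signal to noise over triplicate slides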
# [9] = target: Luciferin 4-monooxygenase (Photinus pyralis) (UniProt P08659); test: inhibition of purified Photinus pyralis luciferase – biochemical, luminescence, purified enzyme, 2006 set, primary screen (AID 1141); details: purified firefly luciferase, SteadyGlo luminescence, 30 min; higher = more signal, called active from +8 up or from −8 down;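 further: cell-free assay with purified firefly luciferase at 100 ng per well in PBS; test concentration not given here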
# Luciferin 4-monooxygenase (Photinus pyralis), sequence (P08659 whole entry, looked up): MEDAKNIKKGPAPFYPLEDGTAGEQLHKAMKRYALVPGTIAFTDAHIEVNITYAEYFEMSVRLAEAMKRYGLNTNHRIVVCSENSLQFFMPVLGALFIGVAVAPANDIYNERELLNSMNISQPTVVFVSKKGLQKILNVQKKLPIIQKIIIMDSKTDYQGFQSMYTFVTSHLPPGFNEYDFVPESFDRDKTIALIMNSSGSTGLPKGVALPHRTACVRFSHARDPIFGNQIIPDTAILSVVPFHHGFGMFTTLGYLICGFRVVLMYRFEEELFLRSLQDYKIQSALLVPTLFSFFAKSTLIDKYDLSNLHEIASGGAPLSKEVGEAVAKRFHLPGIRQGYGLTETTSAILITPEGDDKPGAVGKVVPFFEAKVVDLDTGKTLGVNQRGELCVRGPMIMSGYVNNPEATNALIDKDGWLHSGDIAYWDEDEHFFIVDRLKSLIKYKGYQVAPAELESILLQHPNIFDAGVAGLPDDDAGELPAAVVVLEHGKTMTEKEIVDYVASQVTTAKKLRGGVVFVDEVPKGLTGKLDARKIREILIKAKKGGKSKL
# [10] = tested on: Wnt5a (protein binding on small-molecule microarray); test: small molecules binding Wnt5a protein – biophysical, small-molecule microarray, 635/667 nm fluorescence, primary screen (AID 1142); details: 635 nm fluorescence, higher = more signal;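 further: fluorescence read at 667 nm with signal to noise per printed feature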
# [11] = ATP-based viability of Huh7 replicon cells – cell-based, CellTiter-Glo luminescence, basal, 48 h, cytotoxicity control for HCV replication inhibitor project, primary screen (AID 1143); details: higher = more signal, called active from +8 up or from −8 down;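 further: Huh7 hepatoma cells carrying a hepatitis C replication reporter with no stimulus; test concentration not given here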
# [12] = Pseudomonas biofilm growth suppression – PAO1 strain, BacTiter-Glo luminescence, LB-PBS, primary screen (AID 1144); details: P. aeruginosa PAO1 biofilm, 12 h, higher = more signal
# [13] = basal CRE-LacZ reporter activity in PC12 – cell-based, unstimulated, primary screen (AID 1145); details: no forskolin, luminescence, 4.5 h, higher = more signal, called active from +8 up or from −8 down
# [14] = forskolin-driven CRE-LacZ activity in PC12 – cell-based, CRE-LacZ reporter, forskolin-stimulated, primary screen (AID 1146); details: luminescence, 4.5 h, higher = more signal, called active from +8 up or from −8 down;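 further: PC12 cells with 6xCRE LacZ reporter stimulated by forskolin 10 µM; beta-galactosidase reporter signal reflecting CREB driven transcription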
# [15] = target: Streptavidin (Streptomyces avidinii) (UniProt P22629); test: compounds binding control protein streptavidin – biophysical, small-molecule microarray, 635/667 nm fluorescence, artefact control for SMM compound annotation, primary screen (AID 1147); details: higher = more signal;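 further: signal reflects streptavidin binding to arrayed compounds as a control protein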
# Streptavidin (Streptomyces avidinii), sequence (P22629 whole entry, looked up): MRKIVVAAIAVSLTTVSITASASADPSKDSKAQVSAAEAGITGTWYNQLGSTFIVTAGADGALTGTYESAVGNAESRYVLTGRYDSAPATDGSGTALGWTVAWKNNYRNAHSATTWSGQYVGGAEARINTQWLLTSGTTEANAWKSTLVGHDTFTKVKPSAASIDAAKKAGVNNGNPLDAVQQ
# [16] = probe aInhba binding on compound microarray – biochemical, small-molecule microarray, 635/667 nm fluorescence, primary screen (AID 1148); details: higher = more signal;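 further: score merges 667nm spot fluorescence with signal-to-noise for antibody binding to printed compounds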
# Torsin-1A (Homo sapiens) [17] = target: Torsin-1A (Homo sapiens) (UniProt O14656); test: TOR1A wild-type binding on microarray – cell lysate, small-molecule microarray, lysate, 635/667 nm, primary screen (AID 1149); details: COS7 hTOR1A-WT lysate, 635 nm fluorescence, higher = more signal
# Torsin-1A (Homo sapiens), sequence (O14656 whole entry, looked up): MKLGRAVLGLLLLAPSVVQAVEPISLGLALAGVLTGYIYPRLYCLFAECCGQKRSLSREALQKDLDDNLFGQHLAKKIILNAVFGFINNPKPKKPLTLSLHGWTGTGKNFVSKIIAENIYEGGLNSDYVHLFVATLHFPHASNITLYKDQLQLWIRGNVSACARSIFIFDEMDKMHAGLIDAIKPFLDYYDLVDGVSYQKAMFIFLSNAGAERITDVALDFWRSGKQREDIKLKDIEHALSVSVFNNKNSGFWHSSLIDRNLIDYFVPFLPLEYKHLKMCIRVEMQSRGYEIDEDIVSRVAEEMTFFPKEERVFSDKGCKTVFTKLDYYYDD
# Torsin-1A (Homo sapiens) [18] = target: Torsin-1A (Homo sapiens) (UniProt O14656); test: torsin A mutant lysate binding on microarrays – cell lysate, small-molecule microarray, COS7 lysate, 635/667 nm fluorescence, primary screen (AID 1150); details: COS7 hTOR1A mutant lysate, 635 nm fluorescence, higher = more signal;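 further: score pools 667 nm emission and signal to noise measuring lysate protein binding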
# [19] = tested on: Sonic hedgehog protein (Shh); test: Sonic hedgehog microarray binding compounds – biochemical, small-molecule microarray, 635/667 nm fluorescence, primary screen (AID 1151); details: 635 nm fluorescence, higher = more signal;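 further: Shh protein binding to compounds spotted on small-molecule microarray slides; score combines spot fluorescence intensity with signal-to-noise across triplicate slides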
Compound,composite z-score [1],composite z-score [2],composite z-score [3],composite z-score [4],composite z-score [5],composite z-score [6],z-score [7],composite z-score (Lefty1),composite z-score [8],z-score [9],composite z-score [10],z-score [11],z-score [12],z-score [13],z-score [14],composite z-score [15],composite z-score [16],composite z-score (Torsin-1A (Homo sapiens) [17]),composite z-score (Torsin-1A (Homo sapiens) [18]),composite z-score [19]
CO[C@@H]1C=CCC(=O)N2CCC[C@H]2C(=O)OC[C@@H](C)C(=O)OC[C@H]1C,0.21,-0.565,-0.267,-0.294,1.34,1.33,2.01,0.925,-0.7,-1.1 (inactive),0.172,-0.0949 (inactive),-1.23 (inactive),-0.0234 (inactive),0.2 (inactive),-0.482,-0.0762,-0.0067,0.652,1.68
CC(C)(C)N1C(=O)[C@H]2[C@H]3[C@H](O)[C@H](O)CC(=O)[C@@H]3CC[C@H]2C1=O,-0.0303,0.237,-0.0066,-0.642,0.539,1.08,-0.662,0.49,0.138,0.166 (inactive),-0.0326,-1.07 (inactive),-0.25 (inactive),-0.93 (inactive),-0.785 (inactive),0.179,-0.109,0.236,0.261,0.525
O=C(NN=C1C[C@@H](O)[C@@H](O)[C@@H]2[C@@H]3C(=O)N(C[C@@H]4CCCO4)C(=O)[C@@H]3CC[C@@H]12)OCc1ccccc1,-0.391,-0.645,-0.345,-0.545,0.5,0.23,0.49,0.305,-0.248,-0.827 (inactive),0.0252,-0.746 (inactive),0.556 (inactive),0.694 (inactive),0.13 (inactive),-0.34,-0.242,2.6,2.72,0.604
CCC(=O)[C@@]1(O)C(=O)N2C(=C3C(=O)OCC[C@@H]31)N(Cc1ccccc1)C(C)=C(C(=O)OC)[C@H]2c1ccccc1,0.188,0.405,1.08,0.375,0.538,0.465,0.523,0.436,0.0183,-0.901 (inactive),-0.308,0.321 (inactive),-1.51 (inactive),0.513 (inactive),-0.205 (inactive),0.565,0.0633,0.578,0.224,0.438
CC(C)CON=C1C[C@@H](O)[C@@H](O)[C@@H]2[C@@H]3C(=O)N(C(C)(C)C)C(=O)[C@@H]3CC[C@H]12,1.15,-0.264,-0.0405,0.0972,-0.924,-0.546,-0.125,-0.52,-0.0283,0.473 (inactive),-0.147,0.419 (inactive),-0.208 (inactive),-0.116 (inactive),0.366 (inactive),-0.312,-0.125,0.324,0.329,-0.739
COc1ccc(COC(=O)NN=C2C[C@@H](O)[C@@H](O)[C@@H]3[C@@H]4C(=O)N(c5ccc(F)cc5F)C(=O)[C@@H]4CC[C@H]23)cc1,0.524,-0.199,0.168,0.89,-0.469,0.0314,-0.654,-0.773,0.4,0.732 (inactive),0.118,-1.64 (inactive),-0.597 (inactive),-1.02 (inactive),0.454 (inactive),1.19,-0.0719,-0.309,0.627,-1.52
